TRPML1 ag = qHTS for Agonists of the Human Mucolipin Transient Receptor Potential 1 (TRPML1). activation, % (no concentration beside the values). hit rate 0.12% among 410,000. TRPML1-expressing cells, Ca2+ dye fluorescence, FDSS. Mucolipin-1 (Homo sapiens), Q9GZU1; in the data active = activation above about 50%; inconclusive = mostly about 30% to 49%; note: 0% is about no effect
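Tet-induced TRPML1-DL cells, 1,500 per well, cultured overnight, were loaded with a no-wash Ca2+ dye for 45–90 min. Calcium fluorescence was recorded on the FDSS for 110 s after compound addition, before the EC80 agonist (4 uM 54-4) was added.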
TRPV1 agonist = HTS Assay for Compounds that Act as Agonists of the Vanilloid Receptor 1; TRPV1-expressing cells, Fluo-8 calcium influx, agonist mode; activation, % at 8.33 µM; hit rate 0.19% among 320,000; AID 540275, 2011; in the data active = activation above about 80%; inconclusive = between about 30% and that limit; note: 0% is about no effect
Target sequence (Q8NER1 whole entry, looked up): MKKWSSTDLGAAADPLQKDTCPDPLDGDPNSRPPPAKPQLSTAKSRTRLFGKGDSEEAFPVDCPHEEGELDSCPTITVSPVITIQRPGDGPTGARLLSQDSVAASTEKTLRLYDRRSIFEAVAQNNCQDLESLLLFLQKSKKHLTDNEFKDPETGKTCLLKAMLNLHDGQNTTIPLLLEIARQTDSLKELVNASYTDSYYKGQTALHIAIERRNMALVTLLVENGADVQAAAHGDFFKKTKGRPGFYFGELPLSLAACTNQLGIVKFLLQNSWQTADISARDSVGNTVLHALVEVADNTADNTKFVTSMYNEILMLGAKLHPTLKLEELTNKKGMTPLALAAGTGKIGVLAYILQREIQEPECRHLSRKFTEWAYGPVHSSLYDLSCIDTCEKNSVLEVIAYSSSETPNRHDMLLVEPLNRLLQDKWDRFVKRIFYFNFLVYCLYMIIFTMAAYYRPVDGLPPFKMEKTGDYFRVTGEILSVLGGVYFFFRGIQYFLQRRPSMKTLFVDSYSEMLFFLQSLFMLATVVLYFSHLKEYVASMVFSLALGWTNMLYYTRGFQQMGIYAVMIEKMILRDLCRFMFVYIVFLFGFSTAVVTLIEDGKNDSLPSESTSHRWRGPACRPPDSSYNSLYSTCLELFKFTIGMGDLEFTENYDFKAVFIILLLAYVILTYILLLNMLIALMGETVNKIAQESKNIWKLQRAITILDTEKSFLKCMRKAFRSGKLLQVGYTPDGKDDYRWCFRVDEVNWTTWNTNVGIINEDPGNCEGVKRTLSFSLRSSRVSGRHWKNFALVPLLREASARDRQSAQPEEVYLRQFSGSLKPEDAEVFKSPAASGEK
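Cells expressing TRPV1 were dye-loaded with Fluo-8 and read kinetically: 10 s baseline, 3 min after compound (agonist portion), then 2 min after EC20 capsaicin (allosteric enhancer portion). Calcium-bound dye fluorescence at 480/520 nm.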
TRPV1 potentiator = HTS Assay for Compounds that Act as Potentiators of the Vanilloid Receptor 1; TRPV1-expressing cells, Fluo-8 calcium influx, capsaicin EC20 potentiation; hit rate 0.02% among 320,000; potentiation, % at 8.33 µM; Transient receptor potential cation channel subfamily V member 1 (Homo sapiens), Q8NER1; in the data active = potentiation above about 80%; inconclusive = between about 30% and that limit; note: 0% is about no effect
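TRPV1-expressing cells were cultured overnight at 35.5C and loaded with Fluo-8 calcium dye for 40 to 90 min at room temperature. After a 10 s baseline, compound was added and calcium influx was read kinetically for 3 min (ex 480/em 520 nm).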
TRPML1 blocker = qHTS for Inhibitors of the Human Mucolipin Transient Receptor Potential 1 (TRPML1); hit rate 0.02% among 390,000; AID 624415, 2012; Mucolipin-1 (Homo sapiens), Q9GZU1; activity change, negative = inhibition, % (test concentration not listed); TRPML1-inducible cells, Ca2+ dye fluorescence, FDSS; hits give low values; inhibition of EC80 agonist-evoked calcium signal; in the data active = activity change below about -50%; inconclusive = between about -30% and that limit;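 note: stimulus is agonist 54-4 at its EC80 concentration; % is set by controls: 0 for no effect and ±100 for the full control effect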
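Tet-induced TRPML1-DL cells loaded with Ca8 no-wash calcium dye were read kinetically on FDSS. Compound addition was followed by EC80 agonist 54-4 (4 uM final); inhibition was read over 110 s.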
Active calls of the source: *; ? = inconclusive; · = no result given. Compounds with a hit are over-represented: about 0.27% of the library has one in this group of screens.

SMILES	TRPML1 ag	TRPV1 agonist	TRPV1 potentiator	TRPML1 blocker
CN1/C(=C\C=C2/SC(=S)NC2=O)C(C)(C)c2ccccc21	85*	?	-1	-2
O=c1[nH]c2ccccc2nc1CCc1ccccc1	1	11	-1	8
COCCCNC(=O)c1c[nH]c2ccc(S(=O)(=O)N3CCC(C)CC3)cc2c1=O	1	15	-1	8
COCCN(CCOC)Cc1cc(=O)oc2cc(C)cc(C)c12	0	·	·	-1
Cc1ccccc1CC(=O)NC1CCCCCC1	1	?	-29	-54*
O=C(C1=C[C@@H](c2ccccc2)C[C@@H](OCc2ccc(CO)cc2)O1)N1CCCCCCC1	1	88*	-27	4
O=C(c1cnn(-c2cccc(F)c2)c1-n1cccc1)N1CCN(c2ccccc2F)CC1	71*	·	·	-13
C/C(=N\Nc1ncnc2sc(C)c(C)c12)c1ccccn1	58*	88*	7	-24
O=C(Cc1ccccc1[N+](=O)[O-])Nc1ccc2c(c1)OCCO2	-1	18	-9	7
NC(=O)C1CCN(C(=O)CCSCc2ccccc2)CC1	0	?	-16	2
Cc1cccc(NC(=O)c2ccc3c(c2)OCCO3)c1	2	-2	-8	31
CCN(CC)c1ccc2c(c1)oc(=O)c1c(Cl)cc(=O)oc12	69*	27	-28	-13
COC(=O)c1cc(NC(=O)Cc2ccccc2[N+](=O)[O-])cc(C(=O)OC)c1	1	83*	-8	-1
COc1ccc(NC(=O)CCN2CCN(S(=O)(=O)c3ccc(Cl)cc3)CC2)cc1	1	2	8	11
CCOC(=O)[C@H]1[C@H]2COc3ccc(C)cc3[C@@H]2N2C(=O)c3cc(F)c(F)cc3NC(=O)[C@@]12C	2	81*	5	23
Cc1ccc(NC(=O)c2cnc3ccccc3n2)cc1C	1	84*	-12	3
NS(=O)(=O)c1ccc(CNC(=O)CCCSc2ccccc2)cc1	-1	84*	-35	-15
Cc1ccc(C)c2[nH]c(=O)c(CCNC(=O)c3ccc(Br)o3)cc12	1	·	·	-6
COc1ccc(OC)c2c(=O)cc(C(=O)O)[nH]c12	0	4	-2	-6
CC(C)(C)c1csc(NNC(=O)c2ccc(Br)cc2)n1	0	80*	-20	2
O=C(NCc1ccncc1)c1ccc(Oc2ccccc2)cc1	1	91*	-21	5
COc1cc(/C=C2\CCCc3c2nc2ccccc2c3C(=O)O)cc(Br)c1O	0	-6	29	-21
CC(=O)Oc1ccc(C(=O)Nc2ccc(C3(C#N)CCCC3)cc2)cc1	0	0	86*	-14
O=C(N/C=C/c1ccccc1)c1ccccc1	1	83*	-10	-3
O=C(c1cc(-c2ccc(O)cc2)on1)N1CCCCCC1	3	-4	-1	-52*
SMILES	TRPML1 ag	TRPV1 agonist	TRPV1 potentiator	TRPML1 blocker
CCN(CC)c1ccc(/C=C/C(=O)c2ccc(Br)cc2)cc1	88*	123*	4	-14
O=C(Cc1ccccc1)Nc1nnc(-c2cccs2)s1	2	-4	-21	-1
CCOC(=O)c1cc2c(ccn2C)n1CC(=O)N1CCC(Cc2ccccc2)CC1	1	23	-14	2
CN1/C(=C\C=C2/C(=O)Oc3ccccc3C2=O)C(C)(C)c2ccccc21	99*	107*	-6	-12
COc1ccc(S(=O)(=O)Nc2ccc3c(c2)N(C(C)=O)CCC3)cc1OC	-1	6	8	24
COc1cc(NC(=O)CSc2ncc3c(n2)-c2ccc(Cl)cc2N(Cc2ccccc2)S3(=O)=O)cc(OC)c1	0	·	·	-10
O=[N+]([O-])c1cc([N+](=O)[O-])c(Oc2c(F)cccc2F)cc1NN1CCCCC1	0	?	-22	-5
CN1C(=CC=C2C=C(I)C(=O)C(I)=C2)C(C)(C)c2ccccc21	16	19	-9	-5
CCc1nc(=O)c(-c2ccccc2)c(C)n1-c1ccccc1	2	0	25	-53*
COc1ccccc1CCNC(=O)CCc1c(C)c2cc3c(C)coc3c(C)c2oc1=O	4	·	·	-8
C[C@H]1NC(=O)[C@@]2(C)[C@@H](c3ccccc3)[C@H]3COc4ccccc4[C@H]3N2C1=O	0	4	-13	-16
O=C(Cc1cccs1)Nc1nc2c(ccc3ccccc32)s1	0	81*	-5	-1
Cc1cc(C)nc(/N=C(\N)Nc2ccc(CC(=O)OC(C)C)cc2)n1	68*	1	-8	12
C/C(=N/NS(=O)(=O)c1cccc([N+](=O)[O-])c1)c1ccncc1	0	5	2	-1
CCOCc1c(C(=O)Nc2ccc(OC)nc2)oc2ccccc12	1	90*	9	37
Cn1nc(CC(=O)Nc2ccc3c(c2)OCCO3)c2ccccc2c1=O	-1	4	81*	30
COc1ccc(CNC(=O)c2cc3c(=O)n(Cc4ccco4)ccc3nc2C)c(OC)c1	2	·	·	10
COc1ccc(NC(=O)c2oc3ccc(S(=O)(=O)N(C)C4CCCCC4)cc3c2C)cc1Cl	1	·	·	-15
CCCCC(=O)Nc1nc2c(s1)COc1ccccc1-2	0	121*	25	7
CC(=O)N1CCc2c(sc(NC(=O)CSc3ccccc3)c2-c2nc3ccccc3s2)C1	3	20	1	36
O=c1oc2c(O)cccc2cc1-c1nc2ccccc2[nH]1	-1	85*	0	-1
O=C(Cn1cc(C(F)(F)F)ccc1=O)NCCc1ccc(Cl)cc1Cl	1	14	-3	-3
Cc1[nH]n(-c2ccccc2)c(=O)c1N=Nc1c(O)cc(S(=O)(=O)N(C)C)c2ccccc12	0	-1	-1	-18
COc1ccccc1-c1ccc(/C=C2\C=CC(=O)O2)o1	84*	?	4	-17
COc1cccc(C(c2nnnn2CCc2ccccc2)N2CCN(c3ccccc3)CC2)c1OC (centres undefined)	88*	9	-6	-9
SMILES	TRPML1 ag	TRPV1 agonist	TRPV1 potentiator	TRPML1 blocker
CN(CC(=O)NC1CCCCCC1)S(=O)(=O)c1cnc[nH]1	0	-4	-3	-11
CCOC(=O)c1c(NC(=O)CSc2ncn[nH]2)sc(C(C)=O)c1C	-1	-2	-5	-12
CCN1CCN(C2CCCCC2NS(=O)(=O)c2ccccc2)CC1 (centres undefined)	0	0	?	-3
Cc1ccc(COc2ccccc2C(=S)N2CCCC2)cc1	1	13	-7	4
CCCNC(=O)CCn1nc(-c2ccc(Cl)cc2)c2ccccc2c1=O	2	5	4	30
CC(=O)Nc1nc2c(ccc3ccccc32)s1	0	-4	17	2
CCOc1cc(/C=C2\CCCc3c2nc2ccccc2c3C(=O)O)ccc1OC	78*	81*	-6	-11
O=C(O)c1ccc(-n2nnc3ccccc32)c([N+](=O)[O-])c1	-1	1	-1	9
CC(C)CCCN1CCN=C1Nc1ccccc1	0	-5	?	-14

Screens as filed in PubChem.
